Shown are actives, neighbours in structure and some others; about 12% of the full set was active somewhere.
HP1b chromo inh: HP1-beta chromodomain-methylated histone interaction inhibition; AlphaScreen HP1-beta / biotin-H3K9me3 peptide binding; Potency, µM (titrated, usually from 114 µM), for inactives: at the top dose activity change, negative = inhibition, actives largely listed as inhibitors; actives 0.56% (n = 390,000); AID 540317; note: nearly all actives have a fitted effect of over 70% in size
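Compound inhibition of the preformed complex between 50 nM HP1-beta and 50 nM biotinylated H3K9me3 peptide was read by AlphaScreen. Buffer was PBS pH 7.4 with 0.01% Tween-20. Incubations ran 30 min at room temperature, with 10 ug/mL donor/acceptor beads.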
PLK1 PBD block: inhibitors of human PLK1 polo-box domain binding; actives 2.8% (n = 360,000); P53350; Plk1 PBD binding of FITC phosphopeptide, fluorescence polarization; AID 720504; Potency, µM, without a hit: max response, negative = inhibition, hits mostly inhibitors; note: series mostly up to about 57 µM; % is set by controls: 0 for no effect and ±100 for the full control effect; nearly all actives have a fitted effect of over 65% in size
JMJD2A Tudor: inhibitors of human JMJD2A Tudor domain. actives 4.4% (n = 390,000). Potency, µM (series often up to 114 µM), without a hit: at the top dose activity change, negative = inhibition, usual class: inhibitors. AlphaScreen JMJD2A-Tudor / H3K4me3 peptide binding. O75164. AID 504339; note: % is set by controls: 0 for no effect and ±100 for the full control effect; nearly all actives have a fitted effect of over 50% in size
Sfp inh: Sfp phosphopantetheinyl transferase inhibition; Q9F4F7; Biochemical Sfp PPTase activity, qHTS; Potency, µM, for the others: largest response in the series, negative = inhibition, most hits filed as inhibitors; actives 3.5% (n = 310,000); AID 1490;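 note: the enzyme is Sfp with the accession as filed and its product quenches rhodamine fluorescence; 0% = enzyme reaction without inhibitor and -100% = no enzyme wells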
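With Hepes-Na pH 7.6 buffer containing 10 mM MgCl2, Sfp (15 nM) modified BHQ-2-YbbR (12.5 uM) using rhodamine-CoA (5 uM). Two reads 30 minutes apart at 525/598 nm yielded each well's rate.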
BAZ2B inh: blocks human BAZ2B | Potency, µM (top dose mostly 114 µM), inactives show at the highest dose activity change, negative = inhibition, usual class: inhibitors | actives 4.4% (n = 360,000) | AID 504333 | AlphaScreen BAZ2B-H3K14Ac peptide displacement | Q9UIF8; note: % is set by controls: 0 for no effect and ±100 for the full control effect; nearly all actives have a fitted effect of over 60% in size
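Inhibition is scored as reduced AlphaScreen emission. The BAZ2B/b-H3(5-23)K14Ac complex (50 nM each) in PBS pH 7.4, 0.01% Tween-20 meets compound (up to 110 uM) for 30 min at RT before bead addition.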
G9a block: inhibitors of human histone lysine methyltransferase G9a; G9a H3K9 monomethylation, AlphaScreen, 2 h; Potency, µM (doses to about 102 µM), without a hit: top-dose activity, negative = inhibition, usual class: inhibitors; actives 8.8% (n = 350,000); note: % is set by controls: 0 for no effect and ±100 for the full control effect; nearly all actives have a fitted effect of over 75% in size
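Readings reflect AlphaScreen signal from monomethyl-H3K9 antibody detection. HMT at 20 nM; substrate b-H3K9 500 nM; cofactor SAM 20 uM; 2 h RT reaction; compounds tested as titrations in qHTS with 15 min preincubation.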
Starred values were filed as active, the others as inactive; ? = inconclusive; . = no result given; ! = repeats disagree; [ ] = dose if it differs, or a comment. Calls come from the whole dose curve; as a rule, active = well fitted curve in the direction sought with a large enough effect; inconclusive = small, poorly fitted or top-dose-only effect, or another doubt; inactive = no such curve, though single readings can be large; an effect the other way counts as inactive or inconclusive. Potency is the fitted concentration of half-maximal effect.

SMILES | HP1b chromo inh | PLK1 PBD block | JMJD2A Tudor | Sfp inh | BAZ2B inh | G9a block
Fc1ccccc1CNCCC(Cc1ccccc1)c1ccc2c(c1)OCO2 (stereo not given) | -4% | 0% | -24% | -3% | -31% | ?
C#CCOCCOCCOCCNc1nc(N2CCN(C(=O)[C@H](CCC(=O)O)n3cc(C(N)Cc4ccc(O)cc4)nn3)CC2)nc(N2CCN(C(=O)[C@H](CCC(=O)O)n3cc(C(N)[C@H](C)CC)nn3)CC2)n1 (stereo not given in full) | 21% | 0% | 25µM* | -28% | 40µM* | -127%[59 µM]
CCc1ccccc1N(CC)C(=O)Cn1nc(Cc2ccncc2)c2ccccc2c1=O | 34% | . | -22% | . | -16% | -28%[59 µM]
c1coc(CNc2nc(-c3cccs3)cs2)c1 | -32% | -23% | ? | -7% | 45µM* | 20µM*
CCOC(=O)c1c(C)n(C)c2ccc(OC)c(NC(=O)CN3CCSCC3)c12 | 37% | -6% | -9% | 13% | 6% | -4%[12.7 µM]
COc1ccc(OCC(=O)NC(=O)c2ccccc2OC)c([N+](=O)[O-])c1 | -2% | -1% | -25% | . | -37% | 50µM*
O=C(C1=C(O)C(=O)N(Cc2ccco2)C1c1cccc([N+](=O)[O-])c1)c1ccco1 (stereo not given) | -13% | -16% | 50µM* | ? | 5% | .
[O-][n+]1onc2c1CCC(=N/O)/C2=N\Nc1ccccc1 | . | . | . | 32µM* | 50µM* | 25µM*
COc1ccc(C)cc1NC(=O)c1cnc2n(c1=O)CCS2 | 1% | -27% | -3% | 8% | 2% | -13%[59 µM]
Oc1ccc(N2CCN(c3nnnn3-c3ccccc3)CC2)cc1 | ? | -27% | -21% | 56µM* | . | 25µM*
COc1ccc(Cn2c(=O)c3oc4ccccc4c3n(Cc3ccc(F)cc3)c2=O)cc1 | 38% | . | 3% | . | -21% | 3%[59 µM]
Cc1ccc2c(c1)c1c(c(=O)n(-c3ccccc3C)c(=O)n1CC(=O)NCc1ccccc1)n2C | 54% | . | 11% | . | -15% | ?
COc1ccc(N2CCN(CC(=O)Nc3ccc(C)cc3)CC2)cc1 | -4% | 2% | -26% | -6% | ? | .
COCCN(C(=O)CC1OC(=O)c2ccccc21)c1c(N)n(Cc2ccccc2)c(=O)[nH]c1=O (stereo not given) | 28% | -3% | -8% | . | 0% | 4%[59 µM]
CCN1C(=O)C(CC(=O)NCCc2ccccc2)N(NC(=O)c2ccc(Br)cc2)C1=S (stereo not given) | . | 2% | . | . | . | .
O=C(Nc1ccc(CN2CCOCC2)cc1)c1ccc(Cl)cc1 | 36% | 2% | -16% | 17% | -3% | -9%
CCN(CC)c1ccc(NC(=O)CN2CCN(c3ccccc3OC)CC2)cc1 | -18% | . | 45µM* | . | 35µM* | ?
CC(=O)/C(=N/Nc1ccccc1)Sc1nnc(C(O)c2ccccc2)n1-c1ccccc1 (stereo not given) | 24% | 0% | -24% | -11% | ? | 45µM*
O=C(O)C1Cc2ccccc2CN1C(=O)c1ccccc1 (stereo not given) | 22% | -7% | -29% | 13% | 0% | ?
CCOc1ccc(-n2c(C)cc(C(=O)NS(=O)(=O)c3ccc(C)cc3)c2C)cc1 | -4% | -8% | -28% | 3% | 4% | ?
Cc1ccc(-c2cc(-c3ccc(Cl)cc3)c(C#N)c(N)n2)o1 | -6% | 21µM* | 79µM* | 8.9µM* | 56µM* | 5.6µM*
O=C1C(Cc2ccccc2)Nc2ncnc(N3CCN(c4ccccc4)CC3)c2N1Cc1ccccc1 (stereo not given) | 6% | ? | 63µM* | . | ? | ?
CCn1c(-c2cc(Br)ccc2O)n[nH]c1=S | 21% | -18% | 13µM* | . | . | .
CCC(C)[C@@H](NC(=O)OC(C)(C)C)c1nnc(S(=O)(=O)Cc2cccc(C)c2)o1 (stereo not given in full) | 61% | 8.4µM* | -14% | 25µM* | 2% | ?
Cn1c(=O)c2c(O)c([N+](=O)[O-])c(=O)n(C)c2n(C)c1=O | 17% | 2% | -7% | 4% | -12% | ?
SMILES | HP1b chromo inh | PLK1 PBD block | JMJD2A Tudor | Sfp inh | BAZ2B inh | G9a block
CC(=O)[C@@]1(O)C(C)CC2C3C=C(C)C4=Cc5c(cnn5-c5ccccc5)C[C@]4(C)C3C(O)C[C@@]21C (stereo not given in full) | 17% | 3% | -23% | 19% | 0% | ?
Cc1ccc2c(c1)C(=O)C(=O)N2CC1COc2ccccc2O1 (stereo not given) | ? | ? | ? | -1% | ? | 50µM*
CCOC(=O)CC(=O)CSc1nc2sc(C)cc2c(=O)n1Cc1ccco1 | 13% | -6% | -35% | 0% | -10% | -19%[12.7 µM]
COc1cccc(CN2CCN(CCc3ccccc3)C(CCO)C2)c1OC (stereo not given) | 31% | -3% | -2% | 4% | 3% | -3%[0.501 µM]
Cc1cc(C)cc(-n2c(SCC(=O)N3CCC(C)CC3)nc3c([nH]c4ccccc43)c2=O)c1 | 16%[57 µM] | . | -9% | . | 3% | 31%[59 µM]
O=C(CNc1cccc2ccccc12)N/N=C/c1ccc(C(=O)O)cc1 | 6% | -4% | -33% | 2% | -36% | ?
COC1=C(Nc2ccccc2OC)C(=O)c2ccccc2C1=O | 35µM* | 1% | 45µM* | -18% | 8.9µM* | -161%[59 µM]
Cc1ccccc1CCNC(=O)c1ccc2c(c1)c(C)c(C)n2C | -10% | . | ? | . | ? | ?
O=C(CN1C(=O)NC2(CCCCC2)C1=O)Nc1nc2c(F)cc(F)cc2s1 | 22% | -18% | -20% | . | 4% | 50µM*
Cc1c(CCO)c(=O)n(-c2ccccc2)n1S(=O)(=O)c1ccc(Cl)cc1 | 22% | ? | ? | -7% | ? | 25µM*
Cc1cccc(CN2CCNC2=O)c1 | 35% | -4% | 4% | 14% | 1% | ?
Cc1ccc(NC(=O)N/C=C/c2ccco2)cc1 | -11% | -10% | 50µM* | ? | 79µM* | ?
COc1cc2cc(CN(Cc3cccnc3)C(=O)Nc3ccccc3F)c(=O)[nH]c2cc1OC | 27% | -4% | -19% | -3% | 0% | .
COCCN(C(=O)COC(=O)c1ccccc1Nc1ccccc1)c1c(N)n(Cc2ccccc2)c(=O)[nH]c1=O | 11% | 1% | -23% | . | -3% | 14µM*

Compound activity deposited in PubChem BioAssay by National Center for Advancing Translational Sciences (NCATS).
